From PubChem BioAssay (EPA / NIEHS)
Where “and” joins values, the source holds several entries; their conditions need not be identical. Identical values can stand only once. Inconclusive results are not listed. Some structures have more than one record in an assay (separate samples or runs), and their calls can disagree. Calls of active or inactive are those of the source. The calls were made as follows, unless noted: active = hit-call score of the fitted dose curve at least 0.9, where 1 is the maximum; inconclusive = response in the unintended direction; inactive = score below 0.9.

What was measured:
[1] = read-out: UDP glucuronosyltransferase (UGT1A1), UGT1A1 (gene 54658); test: LTEA_HepaRG_UGT1A1: Life Technologies and Expression Analysis (LTEA) Assay for UDP glucuronosyltransferase (UGT1A1) using HepaRG (AID 2283538; active = hit-call score of the fitted dose curve at least 0.9, where 1 is the maximum; inactive = score below 0.9); conditions: mRNA level, 48 h; actives raise or lower the signal
Summary of the method: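 HepaRG, 48 h chemical exposure (top 100 uM, half-log 8-pt, 0.5% DMSO vehicle), duplicate wells; qRT-PCR (TaqMan, Fluidigm array) for UGT1A1 mRNA, housekeeping-normalized; bidirectional curve fit vs DMSO baseline.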

[2] = read-out: UDP glucuronosyltransferase (UGT1A6), UGT1A6 (gene 54578); test: LTEA_HepaRG_UGT1A6: Life Technologies and Expression Analysis (LTEA) Assay for UDP glucuronosyltransferase (UGT1A6) using HepaRG (AID 2283539; active = hit-call score of the fitted dose curve at least 0.9, where 1 is the maximum; inactive = score below 0.9); conditions: mRNA level, 48 h; actives raise or lower the signal
Summary of the method: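 qRT-PCR readout of UGT1A6 mRNA (normalized to ACTB/GAPDH/POLR2A) in differentiated HepaRG cells after 48 h chemical exposure; 8 concentrations, top 100 uM, half-log steps, 0.5% DMSO. Bidirectional curve fit relative to DMSO baseline.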

[3] = read-out: X-box binding protein 1 (XBP1), XBP1 (gene 7494); test: LTEA_HepaRG_XBP1: Life Technologies and Expression Analysis (LTEA) Assay for X-box binding protein 1 (XBP1) using HepaRG (AID 2283540; active = hit-call score of the fitted dose curve at least 0.9, where 1 is the maximum; inactive = score below 0.9); conditions: mRNA level, 48 h; actives raise or lower the signal
Summary of the method: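 HepaRG, 48 h exposure, 8-pt half-log CRC top 100 uM, 0.5% DMSO vehicle, duplicates. Readout: TaqMan qRT-PCR of XBP1 mRNA, housekeeping-normalised (ACTB/GAPDH/POLR2A); bidirectional fit vs DMSO baseline.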

[4] = LTEA_HepaRG_LDH_cytotoxicity: Cytotoxicity Assessment in the Life Technologies and Expression Analysis (LTEA) Assay (AID 2283563);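 as to AC50: LDH activity released into spent culture medium as a marker of cell death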
Summary of the method: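 HepaRG (human liver line), 48 h exposure, 8-pt half-log series from 100 uM, 0.5% DMSO vehicle, duplicates. Read-out: LDH in spent medium. Positive-direction fit vs DMSO baseline.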

[5] = ATG_XTT_Cytotoxicity: Cytotoxicity Assessment in the Attagene TRANS-FACTORIAL HepG2 Assay (AID 2283584);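 as to AC50: cells exposed to compound for 24 h before reading; active means loss of viability signal versus DMSO baseline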
Summary of the method: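 XTT readout of cell number in transfected HepG2 cells, 24 h post-dosing; DMSO serves as negative control and baseline, with activity taken as loss of viability signal.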

[6] = TOX21_p53_BLA_p2_viability: Viability Assessment in the Tox21 HCT-116 p53 Agonism Beta-lactamase Assay, Phase 2 (AID 2283591);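 also: actives lower the ATP signal meaning cytotoxicity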
Summary of the method: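 HCT116 p53-bla cells, 4000/well, dosed after 5 h plating (217-fold dilution of DMSO stocks) and incubated 16 h at 37C. Viability taken as cellular ATP by CellTiter-Glo luminescence after 30 min RT; signal loss marks cytotoxicity.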

[7] = molecular target: Cellular tumor antigen p53 (Homo sapiens) (UniProt P04637); test: TOX21_p53_BLA_p2_ratio: Tox21 HCT-116 p53 Agonism Beta-lactamase Assay, Ratio, Phase 2 (AID 2283592)
Cellular tumor antigen p53 (Homo sapiens), sequence (P04637 whole entry, looked up): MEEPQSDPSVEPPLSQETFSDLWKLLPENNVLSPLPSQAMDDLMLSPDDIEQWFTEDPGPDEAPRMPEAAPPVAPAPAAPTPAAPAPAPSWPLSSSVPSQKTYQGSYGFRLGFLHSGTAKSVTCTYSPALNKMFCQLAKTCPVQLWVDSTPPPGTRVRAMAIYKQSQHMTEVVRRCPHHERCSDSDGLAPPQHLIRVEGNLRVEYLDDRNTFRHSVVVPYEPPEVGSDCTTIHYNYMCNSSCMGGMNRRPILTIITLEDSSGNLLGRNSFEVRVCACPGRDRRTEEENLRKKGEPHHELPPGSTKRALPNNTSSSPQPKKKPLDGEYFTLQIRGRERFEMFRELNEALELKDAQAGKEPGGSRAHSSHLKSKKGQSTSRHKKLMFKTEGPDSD
Summary of the method: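 Readout: blue/green (460/530 nm) FRET emission ratio after 2 h CCF4-AM loading at room temperature, excitation 405 nm. HCT116 p53 bla cells, 16 h compound exposure at 37C, 5% CO2; agonist direction fitted against DMSO baseline.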

[8] = molecular target: Cellular tumor antigen p53 (Homo sapiens) (UniProt P04637); test: TOX21_p53_BLA_p3_ratio: Tox21 HCT-116 p53 Agonism Beta-lactamase Assay, Ratio, Phase 3 (AID 2283596)
Summary of the method: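 Cells were seeded at 4000/well, rested 5 h at 37C, then dosed with DMSO compound solutions (217-fold dilution) for 16 h. CCF4-AM substrate was loaded for 2 h at room temperature, and the 460/530 nm emission ratio was fitted for gain of signal versus DMSO.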

[9] = TOX21_p53_BLA_p4_viability: Viability Assessment in the Tox21 HCT-116 p53 Agonism Beta-lactamase Assay, Phase 4 (AID 2283597);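 also: hits lower the luminescence signal meaning cytotoxicity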
Summary of the method: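 ATP content by CellTiter-Glo luminescence, 30 min RT, read after the beta-lactamase ratio step. Cells: HCT116, 4000/well, compound added after 5 h, exposure 16 h at 37C. Signal loss = reduced viability.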

[10] = TOX21_p53_BLA_p5_viability: Viability Assessment in the Tox21 HCT-116 p53 Agonism Beta-lactamase Assay, Phase 5 (AID 2283600)
Summary of the method: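 ATP luminescence (CellTiter-Glo, 30 min, RT) served as the viability read-out, with loss of signal indicating cytotoxicity. Compounds in DMSO were pinned at a 217-fold dilution onto 4000 cells/well and incubated 16 h, 37C.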

[11] = molecular target: Cellular tumor antigen p53 (Homo sapiens) (UniProt P04637); test: TOX21_p53_BLA_p4_ratio: Tox21 HCT-116 p53 Agonism Beta-lactamase Assay, Ratio, Phase 4 (AID 2283601)
Summary of the method: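 HCT-116 p53 beta-lactamase reporter cells (4000/well) preincubated 5 h, then compound (217-fold dilution of DMSO stock) for 16 h at 37C. CCF4-AM substrate added 2 h at room temperature; 460/530 nm emission ratio fitted upward versus DMSO.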

[12] = Tanguay_ZF_120hpf_MORT_legacy: (Legacy) Oregon State University Tanguay Lab 120 Hour Post-fertilization zebrafish Assay for Mortality (AID 2283633);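 as to AC50: fitted as increase in binary mortality versus DMSO negative control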
Summary of the method: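 Brightfield scoring of embryo death (binary) at 24 and 120 hpf; static exposure 6–120 hpf, 28C, sealed and foil-covered. Pronase-dechorionated 5D wild-type larvae, single embryo per well. DMSO 0.64% v/v; trimethyltin chloride 5uM positive control.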

[13] = Tanguay_ZF_120hpf_YSE_legacy: (Legacy) Oregon State University Tanguay Lab 120 Hour Post-fertilization zebrafish Assay for Yolk Sac Edema (AID 2283634);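 as to AC50: actives raise the incidence of yolk sac edema above the DMSO baseline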
Summary of the method: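 Binary brightfield scoring of yolk sac edema at 120 hpf; DMSO baseline, gain-of-signal fitting. Dechorionated 5D larvae, one per well, static exposure 6–120 hpf, 28C, 0.64% DMSO. Dead embryos not scored.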

[14] = Tanguay_ZF_120hpf_AXIS_legacy: (Legacy) Oregon State University Tanguay Lab 120 Hour Post-fertilization zebrafish Assay for Body Axis Malformation (AID 2283635);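 as to AC50: potency for an increased fraction of larvae scored with body axis malformation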
Summary of the method: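 Embryos: 5D wild-type, pronase-dechorionated 4 hpf; static exposure 6–120 hpf, 28C, sealed, dark, 1 embryo/well, 0.64% DMSO. 120 hpf axis malformation scored present/absent; dead embryos excluded. Analysed as gain of signal vs DMSO.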

[15] = Tanguay_ZF_120hpf_EYE_legacy: (Legacy) Oregon State University Tanguay Lab 120 Hour Post-fertilization zebrafish Assay for Eye Malformation (AID 2283636);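 also: binary presence or absence of eye malformation scored by brightfield in 120 hpf larvae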
Summary of the method: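 5D wild-type embryos, pronase-dechorionated at 4 hpf; static exposure 6–120 hpf, 28C, dark; DMSO 0.64% final; 5uM trimethyltin chloride positive control. Binary eye-defect scoring at 120 hpf; dead embryos not scored.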

[16] = Tanguay_ZF_120hpf_SNOU_legacy: (Legacy) Oregon State University Tanguay Lab 120 Hour Post-fertilization zebrafish Assay for Snout Malformation (AID 2283637)
Summary of the method: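 Binary brightfield scoring of snout malformation at 120 hpf. Dechorionated 5D wild-type embryos, one per well, static exposure from 6 hpf at 28C, sealed and dark; final DMSO 0.64% (vol/vol), DMSO as baseline; 5uM trimethyltin chloride positive control.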

[17] = Tanguay_ZF_120hpf_JAW_legacy: (Legacy) Oregon State University Tanguay Lab 120 Hour Post-fertilization zebrafish Assay for Jaw Malformation (AID 2283638);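 as to AC50: active means more embryos with jaw malformation than DMSO controls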
Summary of the method: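 Binary jaw-malformation calls at 120 hpf by brightfield imaging; DMSO (0.64% v/v) = baseline. Embryos: 5D wild-type, pronase-dechorionated, one per well from 6 hpf, static exposure, 28C, sealed, dark.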

[18] = Tanguay_ZF_120hpf_OTIC_legacy: (Legacy) Oregon State University Tanguay Lab 120 Hour Post-fertilization zebrafish Assay for Otic Vesicle Malformation (AID 2283639)
Summary of the method: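 Brightfield scoring at 120 hpf, binary present/absent; DMSO negative control, 5uM trimethyltin chloride positive control. Static exposure at 28C, final DMSO 0.64% (vol/vol). Dead embryos not scored for malformation.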

[19] = Tanguay_ZF_120hpf_PE_legacy: (Legacy) Oregon State University Tanguay Lab 120 Hour Post-fertilization zebrafish Assay for Pericardial Edema (AID 2283640);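 as to AC50: potency for increased incidence of pericardial edema versus DMSO baseline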
Summary of the method: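 Static waterborne exposure, 5D wild-type embryos, 28C, to 120 hpf; final DMSO 0.64% (vol/vol). Binary PE call at 120 hpf by brightfield; fitted upward vs DMSO baseline. 5uM trimethyltin chloride as positive control.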

[20] = molecular target: Cellular tumor antigen p53 (Homo sapiens) (UniProt P04637); test: TOX21_p53_BLA_p5_ratio: Tox21 HCT-116 p53 Agonism Beta-lactamase Assay, Ratio, Phase 5 (AID 2283599)
Summary of the method: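 HCT-116 p53-bla cells (4000/well) plated 5 h, dosed with compound (217-fold DMSO dilution) for 16 h at 37 C; CCF4-AM substrate 2 h at room temperature. Activity is the 460/530 nm emission ratio (405 nm excitation), fitted in gain-of-signal direction versus DMSO.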

Measured: AC50

CC1(C)C(C=C(Cl)Cl)C1C(=O)OCc1cccc(Oc2ccccc2)c1 (stereo not drawn)
active: [1] 14.6 µM
not listed: [20]
inactive: all other assays above

O=C(Nc1ccc([N+](=O)[O-])cc1Cl)c1cc(Cl)ccc1O
active: [1] 3.65 µM | [2] 3.63 µM | [3] 1.97 µM | [4] 4.38 µM | [6] 129 nM and 152 nM | [7] 234 nM and 140 nM | [8] 299 nM and 230 nM | [9] 235 nM and 92 nM | [20] 315 nM and 320 nM | [10] 0.174 µM | [11] 317 nM
inactive: [10] | [11] | [12] | [13] | [14] | [15] | [16] | [17] | [18] | [19]

c1ccc2[nH]c(-c3cscn3)nc2c1
active: [1] 25.8 µM
not listed: [6] | [7] | [8] | [9] | [10] | [11] | [19] | [20]
inactive: all other assays above

C[C@]12CC[C@@H]3c4ccc(O)cc4C[C@@H](CCCCCCCCCS(=O)CCCC(F)(F)C(F)(F)F)[C@H]3[C@@H]1CC[C@@H]2O (stereo partly drawn)
active: [1] 26.9 µM | [2] 50 µM | [3] 0.0493 µM
not listed: [19]
inactive: all other assays above

c1ccc(Nc2ccccc2)cc1
active: [12] 26.2 µM | [13] 12.2 µM | [16] 36.6 µM | [17] 20.7 µM | [19] 36.1 µM
not listed: [8] | [15] | [18]
inactive: all other assays above

O=C(O)c1ccccc1
inactive: all assays above

C[C@]12C[C@H](O)[C@H]3[C@@H](CCC4=CC(=O)CC[C@@]43C)[C@@H]1CC[C@@H]2C(=O)CO
active: [1] 50 µM
not listed: [10]
inactive: all other assays above

N[C@@H](Cc1cc(I)c(Oc2ccc(O)c(I)c2)c(I)c1)C(=O)O
inactive: [3] | [4] | [5] | [6] | [7] | [8] | [9] | [20] | [10] | [11] | [13] | [19]
active: [1] 40 µM | [2] 40 µM | [7] 33.6 µM | [20] 36.8 µM | [11] 34800 nM | [12] 0.233 µM | [14] 0.000818 µM | [15] 0.00251 µM | [16] 0.00111 µM | [17] 0.00171 µM

O=C(c1ccc(O)cc1O)c1ccc(O)cc1O
inactive: [1] | [2] | [3] | [4] | [5] | [7] | [11] | [12] | [13] | [14] | [15] | [16] | [17] | [18] | [19]
active: [7] 73.1 µM | [8] 73.8 µM and 73.3 µM | [20] 76.4 µM and 74.5 µM

CCN(CC)C(=O)c1cccc(C)c1
active: [1] 16.5 µM
not listed: [6] | [7] | [8] | [9] | [10] | [11] | [20]
inactive: all other assays above

C#C[C@]1(O)CC[C@H]2[C@@H]3CCC4=CC(=O)CC[C@@H]4[C@H]3CC[C@@]21CC
active: [1] 0.291 µM
not listed: [13] | [19]
inactive: all other assays above

CC(C)CCCCCCc1ccc(O)cc1
inactive: [1] | [2] | [3] | [4] | [6] | [7] | [8] | [9] | [20] | [10] | [11] | [12] | [13] | [14] | [15] | [16] | [17] | [18] | [19]
active: [5] 50 µM [middle of 4 runs] | [8] 71.2 µM | [9] 25.6 µM and 34.7 µM | [20] 39.9 µM | [10] 37.2 µM | [11] 46.2 µM and 41.7 µM

CCN(Cc1c(F)cccc1Cl)c1c([N+](=O)[O-])cc(C(F)(F)F)cc1[N+](=O)[O-]
active: [1] 7.12 µM | [9] 26.3 µM
inactive: all other assays above
